Experimental data reported in PubChem BioAssay (NCI).
This is part of a sample that, as a whole, favours compounds with a hit. Of some 83,000 tested, about 20% had one in any assay.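 Percent growth is the endpoint: 0 to 100 indicates growth inhibition (40 means 60% inhibition), 0 means no net growth, and negative values indicate cell death.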 Unmarked numbers belong to inactive results. Activity calls are given as the source filed them. Rule for the calls: active = growth percent below 10; inactive = the rest.

How the values were obtained:
Test in all cases: NCI-60 one-dose screen, 48 h (100 = growth as untreated, 0 = no growth, -100 = all killed)
Details in all cases: 10 µM unless noted
[1] = system: NCI-H23 lung
[2] = system: NCI-H226 lung
[3] = system: NCI-H322M lung
[4] = system: HOP-62 NSCLC
[5] = system: NCI-H460 lung
[6] = system: HOP-92 NSCLC
[7] = system: NCI-H522 lung
[8] = system: A549/ATCC NSCLC
[9] = system: 786-0 renal
[10] = system: COLO 205 colon
[11] = system: DU-145 prostate
[12] = system: MALME-3M melanoma
[13] = system: MDA-MB-231 breast
[14] = system: RXF 393 renal
[15] = system: SF-268 CNS
[16] = system: SF-295 CNS
[17] = system: SF-539 CNS
[18] = system: UACC-257 melanoma
[19] = system: M14 melanoma
[20] = system: K-562 leukemia

Row | SMILES | growth [1] | growth [2] | growth [3] | growth [4] | growth [5] | growth [6] | growth [7] | growth [8] | growth [9] | growth [10] | growth [11] | growth [12] | growth [13] | growth [14] | growth [15] | growth [16] | growth [17] | growth [18] | growth [19] | growth [20]
1 | COP(=S)(N1CC1)N1CC1 | 101% | 98.6% | 100% | 94.1% | 107% | 98.6% | 103% | 133% | 105% | 106% | 123% | 105% | 93% | 114% | 112% | 104% | 94.3% | 147% | 99.5% | –
2 | ClCCN(CCCl)c1ccc(-n2cnc3c(Cl)ncnc32)cc1 | -69% (active) | 97.5% | 58.7% | 87% | 47.8% | -1.92% (active) | -76.9% (active) | 85.2% | 106% | 65.8% | 21.9% | – | 62.9% | -57.2% (active) | -11.9% (active) | 87% | 115% | 49.7% | 33.3% | -2.07% (active)
3 | COc1ccc(/C=C\c2cc(OC)c(OC)c(OC)c2)cc1NC(=O)/C=C/c1ccc(OC)c(OC)c1 | 0.102% (active) | 35.9% | 68.2% | 39.5% | 22% | 115% | 11.1% | 41.7% | 35.7% | -4.78% (active) | 15.9% | 51.7% | 58.6% | -15.1% (active) | 41.7% | 5.37% (active) | 2.69% (active) | 73.9% | 23.4% | –
4 | O=C(Nc1ccc([As]=[As]c2ccc(NC(=O)c3ccccc3)cc2)cc1)c1ccccc1 (stereo unspecified) | -71.3% (active) | -85.5% (active) | -76.8% (active) | -96.7% (active) | -30.5% (active) | -93.1% (active) | -75.9% (active) | -63.2% (active) | -94.3% (active) | -83.4% (active) | -96% (active) | -80.5% (active) | – | -97.8% (active) | -91.4% (active) | -52.7% (active) | -90.9% (active) | -87% (active) | -89% (active) | -16.8% (active)
5 | COc1cccc(C=NC(Cc2cnc[nH]2)C(=O)O)c1O (stereo unspecified) | 107% | 94.8% | 95.5% | 87.6% | 107% | 56% | 59.3% | 91.5% | 97.2% | 122% | 121% | – | 102% | 3.56% (active) | 112% | 70.3% | 93.1% | 46.7% | 89.7% | 135%
6 | COc1cccc2c1c(C(=O)C(=O)Nc1ccn[nH]1)cn2Cc1ccc(F)cc1 | 96.4% | 76.4% | 97.8% | 103% | 77.6% | 87% | 96.8% | 86.3% | 92.4% | 103% | 104% | 112% | 109% | 99.8% | 100% | 143% | 99.5% | 104% | 101% | –
7 | CC(=O)O[C@H]1CC[C@]2(C)[C@H]3CC[C@]4(C)[C@@H](OC(C)=O)CC[C@H]4[C@@H]3[C@@H](C)[C@]2(O)C1 | 111% | 104% | 106% | 105% | 116% | 108% | 94.8% | 114% | 103% | 104% | 107% | – | 108% | 114% | 112% | – | 99.6% | 127% | 109% | 85.1%
8 | C=CCc1cc2c(cc1OCC)OCO2 | 95.6% | 99.3% | 114% | 64.7% | 102% | 81.1% | 74.5% | 88.9% | 92.4% | 108% | 108% | 116% | 110% | – | 94.8% | 93.6% | 99.1% | 105% | 92.9% | 114%
9 | COC(=O)CC12CC(NC(=O)c3csc([C@@H](C[C@H](C(C)C)N(C)C(=O)[C@@H](NC(=O)[C@H]4CCCCN4C)C(C)C)OC(C)=O)n3)(C1)C2 | 21.3% | 23.1% | 43% | 6.8% (active) | 7.76% (active) | 35.7% | 10.8% | 18% | 12% | -54.7% (active) | 14% | 51% | 6.67% (active) | – | 26.1% | -7.27% (active) | -12.8% (active) | – | 7% (active) | 9.94% (active)
10 | CC(=O)O[C@@H]1CC[C@]2(C)[C@H]3CC[C@]4(C)C(=O)CC[C@H]4[C@@H]3C[C@@H]3SC(N)=N[C@@]32C1 | 79.6% | 83.4% | 89.7% | 70.1% | 38.7% | 78.8% | 8.26% (active) | 47.4% | 58.8% | 48.8% | 79.2% | 55.4% | 68.2% | 79.7% | 73.9% | 42.7% | 51.3% | 67.1% | 41.1% | –
11 | CC(=O)OC[C@]1(C)C=C2C(=O)[C@](C)(O)C3(CC3)C(C)=C2[C@H]1OC(=O)N(C)CCN(C)C(=O)OC(C)(C)C | -17.8% (active) | 24.7% | 12.4% | -19.9% (active) | 0.38% (active) | -13.4% (active) | -47% (active) | 4.55% (active) | 0.73% (active) | -66.8% (active) | 3.6% (active) | -44% (active) | 4.31% (active) | -68.2% (active) | 7.08% (active) | 6.27% (active) | -37.1% (active) | 33.7% | -29.4% (active) | –
12 | COC(=O)C1CCC(NC(=O)c2csc([C@@H](C[C@H](C(C)C)N(C)C(=O)[C@@H](NC(=O)[C@H]3CCCCN3C)C(C)C)OC(C)=O)n2)CC1 (stereo partly specified) | 32% | 17% | 47.8% | 7.46% (active) | 6.14% (active) | 32.2% | -25% (active) | 15.9% | 13% | -71.1% (active) | 9.8% (active) | 57.8% | 12.1% | – | 22.6% | 2.5% (active) | -10.1% (active) | – | 1.47% (active) | 10%
13 | O=P(N1CC1)(N1CC1)N1CCc2ccccc21 | 103% | 105% | 108% | 105% | 63.3% | 115% | 109% | 101% | 106% | 117% | 112% | 109% | 104% | 109% | 103% | – | 105% | 110% | 104% | –
14 | C[C@]12CCc3nc(Nc4ccccc4F)sc3C1=CC[C@@H]1[C@@H]2CC[C@]2(C)C(=O)CC[C@@H]12 | 77.7% | 85.9% | 86.5% | 87.2% | 60.3% | 116% | 79.1% | 76.7% | 38.5% | 75.7% | 28.4% | 75.7% | 92.5% | – | 78.8% | 51% | 41.4% | 90.7% | 75.1% | 21.7%
15 | O=NNc1ccccn1 | 79.4% | 91.1% | 126% | 90.3% | 41.7% | 92.1% | 64.3% | 95.1% | 106% | 95.8% | 5.33% (active) | – | 91.2% | 83.8% | 91.1% | 96% | 94.3% | 94.9% | 87.3% | 77.7%
